{"source": "PubChem BioAssay AID2314", "about": "(National Center for Advancing Translational Sciences (NCATS), 2010)", "note": "In all, about 300,000 compounds went through this assay and about 37,000 (12%) were called active. The entries come from a sample that favours actives as a whole. Unmarked numbers belong to inactive results. Rule as the data show it: active = max response mostly above about 13% (no sharp cut-off); inactive = mostly below about 14%.", "data": [{"test": "Cycloheximide Counterscreen for Small Molecule Inhibitors of Shiga Toxin; also: read at 38.3 µM for the half of the compounds with a filed dose; 0% is about no effect", "settings": "cell reporter, cycloheximide protein synthesis inhibition counterscreen; active compounds read high", "values": [{"compound": "COc1cc(OC)c(S(=O)(=O)Nc2ccccc2C(=O)O)cc1S(=O)(=O)Nc1ccccc1C(=O)O", "max response": "-2.35%"}, {"compound": "O=C(Oc1ccc([N+](=O)[O-])cc1)c1ccc2ccccc2n1", "max response": "33.2% (active)"}, {"compound": "COc1ccc(NS(=O)(=O)c2ccc(N3CCOCC3)c(NC(=O)c3ccccc3Br)c2)cc1", "max response": "-1.16%"}, {"compound": "COCCN(CCOC)S(=O)(=O)c1ccc(/C(O)=C(\\C#N)c2nc3ccccc3[nH]2)cc1", "max response": "12.2% (active)"}, {"compound": "Cn1c(Cc2cccc3ccccc23)nnc1SCC(=O)N1CCN(c2cccc(Cl)c2)CC1", "max response": "-3.1%"}, {"compound": "O=C(N/N=C/c1ccccn1)c1cccnc1", "max response": "17.5% (active)"}, {"compound": "CCOC(=O)C1CCCN(C(=O)COc2ccc(N(C)S(=O)(=O)c3ccc(C)cc3)cc2)C1", "note": "(stereo not given)", "max response": "-3.78%"}, {"compound": "CC(C)NS(=O)(=O)c1ccc(OCC(=O)Nc2ccc3c(c2)OCCO3)cc1", "max response": "2.4%"}, {"compound": "CCC(C)[C@@H](N)C(=O)O", "note": "(stereo not given in full)", "max response": "-4.08%"}, {"compound": "COc1ccc(/C(C)=N/N2CCOCC2)c(O)c1", "max response": "26.7% (active)"}, {"compound": "CC(OC(=O)c1ccc2ccccc2n1)C(=O)c1ccccc1", "note": "(stereo not given)", "max response": "25.1% (active)"}, {"compound": "Cn1c(=O)n(C)c2cc(S(=O)(=O)Nc3ccc(F)cc3)ccc21", "max response": "1.27%"}, {"compound": "COc1ccc(OCCn2ccnc2C)cc1", "max response": "-3.23%"}, {"compound": "CC(=O)Nc1ccc(NC(=O)CC2CCCC2)cc1", "max response": "20.7% (active)"}, {"compound": "Cc1ccc(-n2c(C)nnc2SCC(=O)NC2CC2)cc1", "max response": "1.87%"}, {"compound": "O=C(CSc1cccc[n+]1[O-])c1ccc(-c2ccccc2)cc1", "max response": "44.8% (active)"}, {"compound": "CCc1ccc(OCC2c3cc(OC)c(OC)cc3CCN2C(C)=O)cc1", "note": "(stereo not given)", "max response": "-2.66%"}, {"compound": "CN(C)c1ccc(C2N(C)C(=O)c3ccccc3N2C)cc1", "note": "(stereo not given)", "max response": "-2.11%"}, {"compound": "COc1ccc(CCNC(=O)C2CCCN(Cc3nc(-c4cccc(Cl)c4)oc3C)C2)cc1OC", "note": "(stereo not given)", "max response": "6.92%"}, {"compound": "CC1=NN(/C(=N\\c2nnc(C)s2)Nc2ccccc2)[C@H](c2ccc(C)cc2)S1", "max response": "-0.911%"}, {"compound": "CCCCn1c(=O)c(C(C)=O)c(O)c2ccccc21", "max response": "1.86%"}, {"compound": "O=C(Nc1cccc(S(=O)(=O)N2CCCCC2)c1)c1ccc2c(c1)OCO2", "max response": "-2.46%"}, {"compound": "CCc1nn(CCCC(=O)NC(C)c2ccccc2)c(=O)c2cc3occc3n12", "note": "(stereo not given)", "max response": "10.1%"}, {"compound": "Cc1ccccc1NC(=O)CCOc1ccccc1", "max response": "32.8% (active)"}, {"compound": "O=C1CCc2cc(S(=O)(=O)N3CCC(C(=O)NCc4ccccc4Cl)CC3)ccc2N1", "max response": "5.54%"}, {"compound": "COc1cccc(/C=N/NC(=O)c2cccc([N+](=O)[O-])c2)c1OS(=O)(=O)c1ccc(C)cc1", "max response": "1.94%"}, {"compound": "N[C@@H](Cc1ccccc1)C(=O)N1CCC(C(=O)NCC(=O)Nc2ccc(F)cc2)CC1", "max response": "10.8%"}, {"compound": "Cc1ccc2c(c1)-c1c(ssc1=S)C(C)(C)N2C(=O)CN1C(=O)c2ccccc2C1=O", "max response": "-4.7%"}, {"compound": "CCCCC(=O)Nc1nnc(S(=O)(=O)N(C)Cc2ccco2)s1", "max response": "12%"}, {"compound": "Cc1ccc(S(=O)(=O)NCC(=O)N(CC(=O)NCC2CCCO2)c2cccc(F)c2)cc1", "note": "(stereo not given)", "max response": "1.36%"}, {"compound": "Cc1cc(C)c(C#N)c(Nc2cccc(Br)c2)n1", "max response": "0.576%"}, {"compound": "Cc1c(Cl)cnc(NC(=O)COC(=O)c2ccc(S(=O)(=O)NCc3ccco3)cc2)c1Cl", "max response": "-0.376%"}, {"compound": "CS(=O)(=O)C1=NN2C(=N)/C(=C\\c3ccc(OCCOc4ccccc4)cc3)C(=O)N=C2S1", "max response": "8.57%"}, {"compound": "S=c1[nH]nc(-c2cc(-c3ccccc3)n[nH]2)n1/N=C/c1c2ccccc2cc2ccccc12", "max response": "-3.32%"}, {"compound": "Cc1ccc(-c2csc(N3CCN(c4cc5c(cc4Cl)nc(-c4ccncc4)n5CCOCCO)CC3)n2)cc1", "max response": "-1.79%"}, {"compound": "CCOc1ccc(/C=C2\\SC(=S)N(NC(=O)c3ccncc3)C2=O)cc1OC", "max response": "-1.69%"}, {"compound": "O=C(Nc1cccnc1Cl)c1cc(-c2ccccc2O)on1", "max response": "17%"}, {"compound": "c1ccc(-c2ccc3c(c2)NC(C2Nc4cc(-c5ccccc5)ccc4O2)O3)cc1", "note": "(stereo not given)", "max response": "-0.428%"}, {"compound": "O=C1COc2ccc(C(=O)COC(=O)C3CC(O)CN3S(=O)(=O)c3ccc(Cl)cc3)cc2N1", "note": "(stereo not given)", "max response": "-1.44%"}, {"compound": "O=C(Cc1cccs1)N1CCCC(c2nc(-c3ccc(S(=O)(=O)N4CCCC4)cc3)no2)C1", "note": "(stereo not given)", "max response": "-2.82%"}, {"compound": "CC(=O)c1cccc(NC(=O)C2CCN(C(=O)c3ccccc3Cl)CC2)c1", "max response": "-2.1%"}, {"compound": "COc1ccc(S(=O)(=O)N2CCCC(C(=O)NCCCn3ccnc3)C2)cc1OC", "note": "(stereo not given)", "max response": "-5.51%"}, {"compound": "COc1ccc(Oc2c(Cl)cnn(-c3ccccc3)c2=O)cc1", "max response": "-1.92%"}, {"compound": "Cc1ccc(CNC(=O)Cc2cn(C)c3ccccc23)cc1", "max response": "11.6%"}, {"compound": "Cc1cc([N+](=O)[O-])ccc1NC(=O)c1ccc(NC(=O)C(C)C)cc1", "max response": "5.74%"}, {"compound": "CCOC(=O)CNC(=O)/C(=C\\c1ccc(F)cc1)NC(=O)c1ccccc1", "max response": "-0.456%"}, {"compound": "Cc1ccc(S(=O)(=O)N2CCC(Oc3ccc(-n4cnnn4)cc3)CC2)cc1", "max response": "-4.88%"}, {"compound": "O=C(c1ccco1)N1CCN(CCOc2ccccc2)CC1", "max response": "9.67%"}, {"compound": "COCCn1c(C)cc(C(=O)CSc2nc3ccccc3c(=O)n2C(C)COC)c1C", "note": "(stereo not given)", "max response": "13.4%"}, {"compound": "CCOC(=O)c1nnn(-c2nonc2-n2cccc2)c1CN1CCC(C(=O)OCC)CC1", "max response": "-2.67%"}, {"compound": "CCN(C(=O)COC(=O)c1ccc(COc2ccc3c(C)cc(=O)oc3c2)cc1)C1CCS(=O)(=O)C1", "note": "(stereo not given)", "max response": "21.1% (active)"}, {"compound": "COc1ccc(C(=O)N/N=c2\\oc3ccccc3cc2C(N)=O)cc1", "max response": "45%"}, {"compound": "COc1ccc(NC(C(=O)Nc2cccc(C(C)=O)c2)c2ccccc2)cc1", "note": "(stereo not given)", "max response": "12.5% (active)"}, {"compound": "COc1cc(/C=N/O)ccc1OCc1ccc([N+](=O)[O-])cc1", "max response": "88.7% (active)"}, {"compound": "CCc1ccc(NC(=O)NC(C)c2ccc3c(c2)OCO3)cc1", "note": "(stereo not given)", "max response": "0.596%"}, {"compound": "O=C(N/N=C/c1c(O)n(C2CC2)c(=S)[nH]c1=O)c1ccccc1", "max response": "38.1% (active)"}, {"compound": "COc1ccc(OCC(=O)N2CCN(C(=O)COc3ccccc3)CC2)cc1", "max response": "-5.08%"}, {"compound": "O=C(Cn1cnc2ccccc21)Nc1ccccc1-c1ccccc1", "max response": "-3.38%"}, {"compound": "COc1ccc(-c2nn(-c3ccccc3)cc2/C=C\\C(=O)N2CCOCC2)cc1[N+](=O)[O-]", "max response": "-1.53%"}, {"compound": "COc1ccc(CCOC(=O)CNC(=O)c2ccc(Cl)cc2Cl)cc1", "max response": "7.31%"}, {"compound": "CC(C)CN(CC(C)C)C(=O)CN1c2cccc3cccc(c23)S1(=O)=O", "max response": "0.92%"}, {"compound": "O=C(Nc1ccccc1)OCc1cc(-c2ccc(Cl)cc2)on1", "max response": "-2.77%"}, {"compound": "O=C(COC(=O)c1c2c(nc3ccccc13)/C(=C\\c1cccs1)CCC2)Nc1ccccc1Cl", "max response": "10.2%"}, {"compound": "Cc1cccc(NC(=O)Nc2ccc(OCc3ccccc3)cc2)n1", "max response": "-4.06%"}, {"compound": "CCC(C)(C)c1ccc(OCC(=O)N(C)C)c(C(C)(C)CC)c1", "max response": "-3.16%"}, {"compound": "CCCN(CCC)c1nc2c(C)cccn2c(=O)c1/C=C1/SC(=S)N(Cc2ccco2)C1=O", "max response": "3.29%"}, {"compound": "O=C(NC(=O)c1ccccc1)NC(=O)c1ccccc1", "max response": "8.89%"}, {"compound": "CN(C)c1ccc(C=C2C(=O)OC3(CCCC3)OC2=O)cc1", "max response": "0.693%"}, {"compound": "COc1ccc(/C=N/Nc2ncnc3sc4c(c23)CCCC4)cc1O", "max response": "27.5% (active)"}, {"compound": "COc1ccccc1C1C(C(N)=O)=C(C)Nc2nc(CCCO)nn21", "note": "(stereo not given)", "max response": "-5.85%"}, {"compound": "CN(CC(=O)Nc1ccc(N2CCOCC2)cc1)CC(=O)Nc1ccccc1[N+](=O)[O-]", "max response": "-1.06%"}, {"compound": "COC(=O)c1cc(NC(=O)c2cccnc2)ccc1N1CCOCC1", "max response": "-2.96%"}, {"compound": "Cc1cc(Cl)c2oc(C(=O)NC(C)c3ccncn3)c(C)c2c1", "note": "(stereo not given)", "max response": "6.71%"}, {"compound": "COc1ccccc1-n1cnc2cc(NS(=O)(=O)c3ccccc3)ccc21", "max response": "33.5% (active)"}, {"compound": "CSCCNC(=O)c1ccc2nc(Cc3ccccc3F)oc2c1", "max response": "54.4% (active)"}, {"compound": "Cn1cccc1C(=O)N1CCc2ccccc2C1", "max response": "15.5% (active)"}, {"compound": "O=C(O)c1ccccc1C(=O)Nc1nc(-c2ccccc2)cs1", "max response": "-3.4%"}, {"compound": "O=C(O)CC(CC(=O)N1CCOCC1)c1ccccc1", "note": "(stereo not given)", "max response": "-2.32%"}, {"compound": "COc1cccc(-c2cc(C(=O)N3CCN(c4ccccc4OC)CC3)no2)c1", "max response": "7.23%"}, {"compound": "Cc1cccc(NC(=O)c2ccc([N+](=O)[O-])o2)c1", "max response": "29.4% (active)"}, {"compound": "COc1ccc(-c2n[nH]c3c2CN(C(=O)c2ccc(F)cc2)CC3)cc1", "max response": "9.17%"}, {"compound": "CCOc1ccc(-c2ccc(SCC(=O)N3CCOCC3)nn2)cc1", "max response": "23.3%"}, {"compound": "CCc1ccc(NC(=O)CS(=O)CC(=O)N2CCN(c3ccccc3F)CC2)cc1", "note": "(stereo not given)", "max response": "3.43%"}, {"compound": "COc1ccc(CN2CCN(C(=O)CCC(=O)Nc3nnc(C(C)C)s3)CC2)cc1F", "max response": "-9.15%"}, {"compound": "O=S(=O)(NCC1CC1)c1ccc(F)c(Cl)c1", "max response": "0.9%"}, {"compound": "Cc1c(C(=O)NCC(c2ccco2)N2CCCC2)oc2ccc(Cl)cc12", "note": "(stereo not given)", "max response": "37.1% (active)"}, {"compound": "O=c1c2ccccc2nc(-c2ccco2)n1-c1ccc(Br)cn1", "max response": "-3.55%"}, {"compound": "COc1ccc(CCn2c(=N)c(C(=O)NCC3CCCO3)cc3c(=O)n4cccc(C)c4nc32)cc1OC", "note": "(stereo not given)", "max response": "-4.64%"}, {"compound": "CCCCOc1ccc(-c2nnc(-c3ccco3)o2)cc1", "max response": "28.1% (active)"}, {"compound": "Fc1ccc(/C=N/Nc2nc(-c3cccnc3)nc3ccccc23)cc1", "max response": "46.2% (active)"}, {"compound": "O=C(c1ccc(F)cc1)n1cc(C(=S)N2CCOCC2)c2ccccc21", "max response": "7.24%"}, {"compound": "COC(=O)c1ccc(NC(=O)c2cc3c(CO)cnc(C)c3oc2=Nc2cccc(C(N)=O)c2)cc1", "max response": "-3.69%"}, {"compound": "CCc1ccc(NC(=O)CN2C(=O)COc3ccc(S(=O)(=O)N4CCCC4)cc32)cc1", "max response": "-7.9%"}, {"compound": "C/C(=N\\NC(=O)c1ccoc1C)c1ccccc1O", "max response": "18.7% (active)"}, {"compound": "O=C(NCc1ccccn1)c1cnc2sccn2c1=O", "max response": "-2.63%"}]}]}
